Data: PubChem BioAssay AID624464 (National Center for Advancing Translational Sciences (NCATS), 2012)
Among all 360,000 compounds or so, about 810 (0.23%) were called active. No stated cut-off is given here; in the data, active means potentiation above about 50%; inconclusive means mostly about 30% to 49%; inactive means weaker than that. The entries come from a sample that favours actives as a whole.

What follows are molecules tested against D(2) dopamine receptor (Homo sapiens) (UniProt P14416) (assay: Beta-Arrestin HTS for Positive Allosteric Modulators of the Human D2 Dopamine Receptor: Potentiators). Details: DiscoveRx D2 beta-arrestin cells, luminescence, 90 min; stronger effect = higher value; 100% = 57 uM dopamine signal.
D(2) dopamine receptor (Homo sapiens), sequence (P14416 whole entry, looked up): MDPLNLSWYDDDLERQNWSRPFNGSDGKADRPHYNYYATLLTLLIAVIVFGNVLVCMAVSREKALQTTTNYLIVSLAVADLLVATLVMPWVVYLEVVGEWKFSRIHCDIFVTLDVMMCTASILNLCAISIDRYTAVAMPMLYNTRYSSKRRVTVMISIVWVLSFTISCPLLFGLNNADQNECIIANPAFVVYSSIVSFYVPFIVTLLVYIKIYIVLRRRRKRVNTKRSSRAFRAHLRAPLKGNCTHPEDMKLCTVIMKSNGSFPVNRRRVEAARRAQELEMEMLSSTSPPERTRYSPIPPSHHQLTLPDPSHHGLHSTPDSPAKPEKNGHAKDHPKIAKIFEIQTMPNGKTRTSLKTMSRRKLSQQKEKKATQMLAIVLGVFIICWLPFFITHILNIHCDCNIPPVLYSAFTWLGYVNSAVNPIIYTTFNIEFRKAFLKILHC
Description: There is great interest in identifying small molecule ligands for G-protein coupled receptors (GPCRs) as nearly 50% of all FDA-approved drugs target these important receptor proteins. […] Amongst the dopamine receptors (DARs), the D2 is arguably one of the most validated drug targets in neurology and psychiatry. For instance, all receptor-based antiparkinsonian drugs primarily work via stimulating the D2 DAR, whereas all FDA-approved antipsychotic agents are antagonists of this receptor. The D2 DAR is also therapeutically targeted in other disorders such as restless legs syndrome, tardive dyskinesia, Tourette's syndrome, and hyperprolactinemia.
To this end, a miniaturized qHTS screen was developed to be screened against the Molecular Libraries Small Molecule Repository (MLSMR). This assay seeks to identify potentiators against the D2 DAR.
NIH Molecular Libraries Probe Production Network [MLPCN]
NIH Chemical Genomics Center [NCGC]
PI Name: David Sibley, National Institutes of Neurological Disorders and Stroke
DiscoveRx D2 cells were thawed from frozen stock and seeded at 2,100 cells/ 3 uL/well media (DiscoveRx Plating Reagent 2) with MultiDrop Combi dispenser (Thermo Scientific, Logan, UT) onto white tissue culture treated 1536-well Aurora plates (Brooks Automation, Chelmsford, MA) and allowed to attach overnight at 37 deg C, 5% CO2. Next, 23 nL/well of compound solutions in DMSO were added with a pintool transfer (Kalypsis, San Diego, CA). As the positive control, 1 uL/well dopamine (EC100, 57 uM final concentration) diluted in buffer (HBSS + 10 mM HEPES + SMB + 0.1 %Tween-20) was dispensed to 1 column of each plate. EC20 (Dopamine at 50 nM final concentration) was dispensed to the rest of the plate except columns 1 &2 which were used as negative control (EC=0, buffer only), 1 uL/well as well. The cells were stimulated by compounds and dopamine for 90 minutes at 37 deg C, 5% CO2, after which 1.5 uL/well of DiscoveRx detection reagent was added with BioRAPTR FRD dispenser. The detection reagent was prepared by mixing of Galacton Star Substrate, Emerald II solution and PathHunter buffer (supplied by the assay kit) together at 1:5:19 proportion accordingly just prior to dispensing. The plates were incubated at ambient temperature for 1 hour and then the luminescent signal was read on ViewLux plate reader (PerkinElmer, Waltham, MA).
For `Cn1ncc2c(N3CCCCC3)nc(NCCCO)nc21`, the potentiation was -3.76% (inactive). For `CC(=O)NC1=NC(=O)CS1`, the potentiation was -7.96% (inactive). In the case of `O=C(Cc1ccc(S(=O)(=O)N2CCOCC2)s1)N1CCN(c2ccc(C(F)(F)F)cc2[N+](=O)[O-])CC1`, the potentiation is reported as -0.0198% (inactive). `Cc1ccc(S(=O)(=O)N2CCN(C(=O)c3cc(S(=O)(=O)N4CCOCC4)ccc3F)CC2)cc1` was tested, and the potentiation was 0.45% (inactive). `CC(=O)N1CCN(c2ccccc2NC(=S)NC(=O)c2cc3ccccc3o2)CC1` was tested, and the potentiation was 1.52% (inactive). `CCOC(=O)c1cc2c(=O)[nH]c(C(Cl)(Cl)Cl)nc2o1` was tested, and the potentiation was 7.93% (inactive). In the case of `CC(=O)CC[C@@H](C)O[C@@H]1OC(C)[C@H](O)CC1O` (stereo partly drawn), the potentiation is reported as -9.1% (inactive). With `O=C(CCC(=O)N1CCN(S(=O)(=O)c2ccc(Cl)cc2)CC1)NCc1cccc(C(F)(F)F)c1` the potentiation was -1.2% (inactive). `O=C(Nc1ccccc1F)c1ccccc1-c1ccc(C(F)(F)F)cc1` was tested, and the potentiation was -15.1% (inactive). `Cc1ccc(Cc2c(-c3ccco3)nc3ccc(Cl)cn23)cc1` was tested, and the potentiation was -4.9% (inactive). `COc1cc(C(=S)N2CCOCC2)cc(OC)c1OC(=O)c1ccc([N+](=O)[O-])cc1[N+](=O)[O-]` was tested, and the potentiation was 136% (active). `O=C(Cc1c[nH]c2ccccc12)N/N=C/c1cccc(F)c1` was tested, and the potentiation was -9.63% (inactive). With `CCOC(=O)C1C(c2ccc(O)cc2)NC(=O)NC1(O)C(F)(F)F` (stereo not drawn) the potentiation was -0.717% (inactive). With `CC1=NN(c2ccc(Cl)c(C(=O)O)c2)C(=O)/C1=C/c1ccc(-c2ccccc2[N+](=O)[O-])o1` the potentiation was -7.86% (inactive). `Cc1ccc(NC(=O)COC(=O)CN2CCCCCC2=O)c(C)c1` was tested, and the potentiation was -1.65% (inactive). With `O=C(Oc1ccccc1C(=S)N1CCCCC1)c1cc([N+](=O)[O-])cc([N+](=O)[O-])c1` the potentiation was 58.7% (active). For `COc1ccc(-c2onc3ccc(C(C)=O)cc23)cc1`, the potentiation was 28% (inactive). `C=CCSc1ccc(S(=O)(=O)N2CCN(C)CC2)cn1` was tested, and the potentiation was -3.17% (inactive). With `CCCCC(=O)Nc1nnc(S(=O)(=O)N(C)Cc2ccco2)s1` the potentiation was -7.89% (inactive). `COc1cccc(N(CC(=O)NCc2ccccc2)C(=O)CCC(=O)Nc2nccs2)c1` was tested, and the potentiation was -2.58% (inactive). For `Cc1nn(CC(=O)Nc2ccc(C#N)cc2)c(C)c1[N+](=O)[O-]`, the potentiation was -8.67% (inactive). In the case of `CC(C)(C)C1CCc2c(sc3nc(SCC(N)=O)nc(N)c23)C1` (stereo not drawn), the potentiation is reported as 58.8% (active). In the case of `CSc1ncnc2c1ncn2CCCNCc1cccs1`, the potentiation is reported as 0.128% (inactive). For `O=C(NCCCn1ccnc1)C(=O)NCC1OCCN1S(=O)(=O)c1cc(F)ccc1F` (stereo not drawn), the potentiation was -2.44% (inactive). In the case of `N/C(=N\OC(=O)Cc1ccccc1[N+](=O)[O-])c1ccc(Br)cc1`, the potentiation is reported as 18.7% (inactive). For `CC1CCN(C(=S)c2cccc([N+](=O)[O-])c2)CC1`, the potentiation was -3.98% (inactive). In the case of `NC(N)=Nc1nc(-c2ccccc2)c2cc(Cl)ccc2n1`, the potentiation is reported as -62.5% (inactive). For `NC1=NC(c2ccc([N+](=O)[O-])cc2)N(c2ccc(F)cc2)C(N)=N1` (stereo not drawn), the potentiation was 0.113% (inactive). `Cc1ccc2c(c1)C(O)(CC(=O)c1cccnc1)C(=O)N2` (stereo not drawn) was tested, and the potentiation was -30% (inactive). `O=C1Oc2ccccc2C(=O)/C1=C/c1ccccc1O` was tested, and the potentiation was 1.41% (inactive). With `COc1ccc(CCNCc2c(-c3ccccc3)n(C)c3ccccc23)cc1` the potentiation was -20.4% (inactive). For `CCOC(=O)CSc1nnc(NC(=O)C2CC(=O)N(c3ccc(F)cc3)C2)s1` (stereo not drawn), the potentiation was -2.95% (inactive). In the case of `O=C(Nc1ccc2cn[nH]c2c1)c1ccc(S(=O)(=O)N2CCOCC2)cc1`, the potentiation is reported as -3.76% (inactive). With `CCOC(=O)c1ccc(N2C(=O)CC(N(C)Cc3ccccc3)C2=O)cc1` (stereo not drawn) the potentiation was -5.22% (inactive). For `CCCc1cc(=O)[nH]c2nnc(SCC(=O)Nc3nnc(SCC)s3)n12`, the potentiation was -13.8% (inactive). `Cn1c(=NC(=O)c2ccc3c(c2)OCCO3)sc2cc(S(C)(=O)=O)ccc21` was tested, and the potentiation was -10.1% (inactive). `COc1cccc(-c2cnc(OC(C)(C)C)nc2OC(C)(C)C)c1` was tested, and the potentiation was -5.2% (inactive). In the case of `Cc1ccc(NC(=O)CN(C)S(=O)(=O)c2cnc[nH]2)cc1C`, the potentiation is reported as -13% (inactive). `COc1ccc(-c2nnc(SC(C)C(=O)NC3CC3)o2)cc1` (stereo not drawn) was tested, and the potentiation was 0.965% (inactive). For `CCN(c1cccc(C)c1)S(=O)(=O)c1ccc(-c2coc(C)n2)cc1`, the potentiation was -22% (inactive). For `CCCC(=O)N1c2ccc(-c3csc(N)n3)cc2CC1C` (stereo not drawn), the potentiation was -21.2% (inactive). In the case of `O=C(NCc1ccccc1)C(c1ccccc1)N(C(=O)c1csnn1)c1ccc(F)cc1` (stereo not drawn), the potentiation is reported as 0.0815% (inactive). In the case of `COc1ccc(C(=O)C[n+]2ccc(N)c(C)c2C)cc1`, the potentiation is reported as -3.23% (inactive). In the case of `COc1cc(C(=O)N2CCN(S(=O)(=O)c3ccc(C(C)C)cc3)CC2)ccc1OCC(=O)N1CCOCC1`, the potentiation is reported as 0.615% (inactive). With `Cc1ccccc1NC(=O)c1nn(-c2ccc(F)c(F)c2)ccc1=O` the potentiation was -20.8% (inactive). With `O=C(OCC(=O)N(CCc1ccccc1)Cc1ccccc1)c1ccccc1[N+](=O)[O-]` the potentiation was -22.2% (inactive). With `CCO[C@@H]1OC(C(=O)NC2CC2)=C[C@H](C)[C@H]1CCCO` the potentiation was -6.01% (inactive). In the case of `CC(C)Cc1nnc(NC(=O)CCC(=O)Nc2ccc3cn[nH]c3c2)s1`, the potentiation is reported as -12.9% (inactive). In the case of `Cc1csc(NC(=O)C2CCCN2C(=O)OCC(C)C)n1` (stereo not drawn), the potentiation is reported as -5.09% (inactive). In the case of `CC12CN3CCN(CC(C3)/C1=N\NC(=O)c1ccccc1N)C2`, the potentiation is reported as -0.591% (inactive). `CC(OC(=O)c1ccccc1NCCO)C(=O)Nc1ccnn1C(C)C` (stereo not drawn) was tested, and the potentiation was -3.07% (inactive). In the case of `CN(CC(=O)Nc1c(Cl)cccc1Cl)C(=O)CC1OC(=O)c2ccccc21` (stereo not drawn), the potentiation is reported as -2.61% (inactive). In the case of `COc1ccc(-c2nnc(SC(=O)N3c4ccccc4Sc4ccccc43)o2)cc1`, the potentiation is reported as 72.5% (active). `Cc1ccc(NC(=O)CS(=O)CC(=O)N(c2ccccc2)C(C)C(=O)NC2CCCC2)cc1` (stereo not drawn) was tested, and the potentiation was -14.4% (inactive). In the case of `CCN(CC)S(=O)(=O)c1ccc(-c2cn3ccc(C)cc3n2)cc1`, the potentiation is reported as 56% (active). `O=C(Nc1ccccc1F)c1ccc(Cn2cc(Br)cn2)cc1` was tested, and the potentiation was -6.63% (inactive). In the case of `CN1OC[C@@H]2CN(C(=O)C(C)(C)C)[C@H](c3ccc(-n4ccnc4)cc3)C[C@@H]21`, the potentiation is reported as -5.65% (inactive). With `COc1cc2c(cc1OC)CN(C(C)C(=O)Nc1cccc(S(=O)(=O)N3CCOCC3)c1)CC2` (stereo not drawn) the potentiation was -31.3% (inactive).
